# Measurements taken from PubChem BioAssay AID1347383 (Zoeller Lab, School of Medicine, Boston University, 2020).
# Activity calls are given as the source filed them.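 The calls were made as follows: active = cell survival after UV exposure 2 SD above solvent-only control wells at 10 µM, confirmed on one or two repeats; inactive = the rest.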
# Test: protection of CHO cells from pyrene-fatty acid UV killing, primary screen, phospholipid biosynthesis inhibitor project, ZR-82 cells, Analyticon library, screen 2 (AID 1347383);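 also: survival reflects blocked phospholipid synthesis cutting uptake of the phototoxic fatty acid; compound and fatty acid exposure 3 h then viability read next day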
# Conditions: ZR-82 CHO cells, CellTiter Blue, at 10 µM, peroxisome-deficient CHO-K1 variant, with DGAT-1, DGAT-2 and ACAT inhibitors
row,SMILES,outcome
1,Cc1c(O)cc(C(C)C)c(O)c1-c1c(C)c(O)cc(C(C)C)c1O,inactive
2,CC(=O)Nc1ccccc1C(=O)O,inactive
3,CCC(C)C1NC(=O)C(Cc2ccccc2)NC(=O)C(CCCCCC(=O)C(O)CO)NC(=O)C2CCCCN2C1=O (stereo not given),inactive
4,Cn1c(=O)c2c(ncn2C)n(C)c1=O,inactive
5,COC(=O)C(CO)NC(=O)c1cccc(O)c1O (stereo not given),inactive
6,O=C1c2ccc(O)cc2C(=O)c2ccc(O)cc21,inactive
7,CC(C)=CCc1c(O)cc2oc3cc(C)cc(O)c3c2c1C,inactive
8,C/C=C/C=C/[C@H]1Cc2cc(O)cc(O)c2O1,inactive
9,COC12CC3C(C(C)C1=CC(=O)O2)C(O)C(OC(=O)/C=C/c1ccccc1)C1(O)C(C)(C)CCCC31C (stereo not given),inactive
10,C=C(C)[C@H]1CC[C@]2(C(=O)O)CC[C@]3(C)C(CCC4[C@@]5(C)CCC(=O)C(C)(C)C5CC[C@]43C)C12 (stereo not given in full),inactive
11,CCCc1c(C(=O)O)cc2c(c1O)C(=O)c1c(O)cccc1C2=O,inactive
12,COc1cc(CCc2ccccc2)cc(O)c1C/C=C(\C)CCC=C(C)C,inactive
13,CN(/C=C\c1ccccc1)C(=O)/C=C/c1ccccc1,inactive
14,CCCCCC1CC(O)CC(=O)O1 (stereo not given),inactive
15,COC(=O)/C=C/c1ncn(C)c1CC=C(C)C,inactive
16,COc1cc(O)cc2occ(-c3ccc(O)cc3)c(=O)c12,inactive
17,CC(C)CC1NC(=O)C2CCCN2C1=O (stereo not given),inactive
18,Oc1cc(O)c2c(c1)O[C@H](c1ccc(O)c(O)c1)[C@@H](O)C2,inactive
19,C=C(C(=O)O)C1CC(OC(=O)CC(C)CC)C2(C)CCCC(=C)C2C1 (stereo not given),inactive
20,COc1ccc(C2(O)c3ccccc3NC(=O)C2OC)cc1 (stereo not given),inactive

row,SMILES,outcome
1,CC(C)c1ccc2c(c1)[C@H](O)CC1[C@@](C)(C(=O)O)CCC[C@]21C (stereo not given in full),inactive
2,CN1[C@@H]2CC[C@H]1CC(OC(=O)C(CO)c1ccccc1)C2 (stereo not given in full),inactive
3,C=C(C(=O)O)C(CCCCCC)C(=O)O (stereo not given),inactive
4,COC(=O)C12OC1CCC1C3(C)CC(C4=CC(=O)OC4O)OC(=O)C3CCC12C (stereo not given),inactive
5,C=C(C)[C@@H]1CC[C@]2(COC(C)=O)CC[C@]3(C)[C@H](CC[C@@H]4[C@@]5(C)CC[C@H](OC(C)=O)C(C)(C)[C@@H]5CC[C@]43C)[C@@H]12,inactive
6,COc1c(C)c2c(c(O)c1C/C=C(\C)CCCC(C)C(=O)O)C(=O)OC2 (stereo not given),inactive
7,O=C1OCC(c2ccccc2)=C1Cc1ccccc1,inactive
8,CO[C@H]1/C=C/[C@@](C)(O)/C=C/C(=O)O[C@H](C)[C@@H](C)CC/C=C/1C,inactive
9,Cc1cc(O)c2c3c(c(O)c4c(c13)OC(C)C4(C)C)C(=O)O2 (stereo not given),inactive
10,COc1cc(CNC(=O)CCCCCCC(C)C)ccc1O,inactive
11,COc1ccc(C(O)C(C)O)cc1 (stereo not given),inactive
12,OC1C(O)C(O)C(O)C(O)C1O (stereo not given),inactive
13,COc1cc(OC)c2c(c1Cl)O[C@]1(C2=O)C(O)=CC(=O)C[C@H]1C,inactive
14,O=c1c(O)c(-c2c(O)cccc2O)oc2cc(O)cc(O)c12,inactive
15,CC1=CC(=O)CC(C)(C)[C@@]1(O)/C=C/C(C)=C/C(=O)O,inactive
16,CC1(C)C=Cc2c(ccc3c2O[C@@H]2COc4cc5c(cc4[C@@]2(O)C3=O)OCO5)O1,inactive
17,C[C@@H]1CCC2C(C)(C)[C@H](O)CC[C@]2(C)[C@@]12Cc1c(O)cc3c(c1O2)CNC3=O (stereo not given in full),inactive
18,CCCC(O)C1OCC2=C1C(O)C1OC1C2O (stereo not given),inactive
19,COc1cc(CCc2ccc(OCC(O)C(C)(C)O)cc2)cc2c1OCO2 (stereo not given),inactive
20,CCCCCCOC1OC(COC2OCC(O)C(O)C2O)C(O)C(O)C1O (stereo not given),inactive
